Assay results published in PubChem BioAssay (NCATS).
Where “and” joins values, the source holds several entries; their conditions need not be identical. Equal entries are not always repeated. Results filed as inconclusive are left out. Calls of active or inactive are those of the source. Unless noted, calls come from the whole dose curve; as a rule, active = well fitted curve in the direction sought with a large enough effect; inconclusive = small, poorly fitted or top-dose-only effect, or another doubt; inactive = no such curve, though single readings can be large; an effect the other way counts as inactive or inconclusive.

Key:
[1] = Cell Viability - LYMP2-001 (AID 921);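 note: series mostly up to about 92 µM; 0% = DMSO only and full inhibition = tetraoctylammonium bromide control wells; nearly all actives have a fitted effect of over 70% in size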
Summary of the method: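 qHTS, 1536-well; lymphoblastoid cells, 24 hr compound, 37 C; ATP by CellTiter-Glo, 30 min RT; luminescence; Hill-fit AC50.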

[2] = MultiTox-Fluor Cytotoxicity Assay - LYMP1-002 - Dead Cells (AID 960);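 note: 0% = DMSO and 100% = tetraoctylammonium bromide; nearly all actives have a fitted effect of over 60% in size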
Summary of the method: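 Cells were plated, rested 5 hr, then treated with compound dilution series for 16 hr at 37 C. After adding substrate reagent and 60 min at room temperature, dead-cell protease fluorescence gave concentration-response curves fitted by the Hill equation.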

[3] = Cell Viability - LYMP2-009 (AID 968);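 note: series mostly up to about 92 µM; 0% = DMSO alone and the full-kill end = tetraoctylammonium bromide at 92 µM; nearly all actives have a fitted effect of over 55% in size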
[4] = Cell Viability - LYMP2-021 (AID 974);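 note: compound exposure lasts 24 hours at 37 °C; % is set by controls: 0 for no effect and ±100 for the full control effect; nearly all actives have a fitted effect of over 55% in size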
Summary of the method: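 Loss of cellular ATP, measured with a luciferase-based CellTiter-Glo readout, serves as the toxicity signal in human lymphoblastoid cells treated for 24 hours at 37 C. Potency is reported as AC50 from a standard Hill model.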

[5] = Cell Viability - LYMP2-010 (AID 981); note: nearly all actives have a fitted effect of over 55% in size; note: potency is the fitted concentration of half-maximal effect
Summary of the method: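 Steps: seed 2500 LYMP2-010 cells per well; incubate 5 hr at 37 C; add compound; incubate 24 hr at 37 C; add CellTiter-Glo, wait 30 min at room temperature; read luminescence. Concentration-response fitted to Hill equation for AC50.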

[6] = Cell Viability - LYMP2-012 (AID 982);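 note: cellular ATP by luciferase luminescence where a drop means cytotoxicity; cells exposed to compound for one day before reading; 0% = DMSO only and full loss = 92 µM tetraoctylammonium bromide; nearly all actives have a fitted effect of over 55% in size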
[7] = Cell Viability - LYMP2-016 (AID 984)
Summary of the method: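 Acute toxicity in a Coriell human lymphoblastoid line is scored as loss of intracellular ATP over 24 h of treatment in complete medium. CellTiter-Glo signal is fitted across concentrations with the Hill equation to give AC50.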

[8] = molecular target: Estrogen receptor (Homo sapiens) (UniProt P03372); test: qHTS assay for small molecule antagonists of estrogen receptor alpha signaling (AID 588513; active = well fitted curve in the direction sought with a large enough effect in the signal ratio, with a control signal flat, not every such curve was filed as active; the % refers to the signal ratio; note: % is set by controls: 0 for no effect and ±100 for the full control effect)
Summary of the method: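 Cells were plated at 5000/well and incubated 4 h at 37 C. Compounds were added as 1:2 dilution series, duplicates. 17-beta-estradiol (0.5nM final) was added for 18 h before CCF4 detection.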

[9] = molecular target: Estrogen receptor (Homo sapiens) (UniProt P03372); test: qHTS assay for small molecule agonists of estrogen receptor alpha signaling (AID 588514; calls by dose curve;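 note: 0% = vehicle only and 100% = reference agonist; nearly all actives have a fitted effect of over 70% in size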)
Summary of the method: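 Efficacy is expressed against 20 nM 17-beta-estradiol (100%) and DMSO basal (0%); EC50 from Hill equation. Assay: beta-lactamase reporter in ER-alpha-UAS-bla HEK 293 cells, 18 h compound incubation, CCF4 detection.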

[10] = molecular target: Peroxisome proliferator-activated receptor delta (Homo sapiens) (UniProt Q03181); test: qHTS assay for small molecule agonists of peroxisome proliferator-activated receptor delta signaling (AID 588534; calls by dose curve;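 note: 0% = DMSO basal wells and 100% = positive control agonist at 10 µM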)
Summary of the method: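 Agonist-mode qHTS; reporter cells, 5 hrs 37 C pre-incubation; compound titration, 18 hrs 37 C; CCF4 dye, 2 hrs RT; fluorescence read. EC50/efficacy via Hill fit.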

[11] = molecular target: Peroxisome proliferator-activated receptor gamma (Homo sapiens) (UniProt P37231); test: qHTS assay for small molecule agonists of peroxisome proliferator-activated receptor gamma signaling (AID 588536; active = well fitted curve in the direction sought with a large enough effect in the signal ratio, with a control signal flat, not every such curve was filed as active; the % refers to the signal ratio;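 note: 0% = DMSO basal wells and 100% = rosiglitazone at 2 µM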)
Summary of the method: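 Cells were plated and held 6–6.5 h at 37 C, then compounds were added as a titration series. After a further 16 h, CCF4 dye was loaded for 2 h at room temperature and emission at 460/530 nm recorded.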

[12] = molecular target: Retinoic acid receptor RXR-alpha (Homo sapiens) (UniProt P19793); test: qHTS assay for small molecule agonists of retinoid X receptor alpha signaling (AID 588544; calls by dose curve;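 note: 0% = DMSO basal wells and 100% = reference agonist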)
[13] = molecular target: Thyroid hormone receptor beta (Homo sapiens) (UniProt P10828); test: qHTS assay for small molecule agonists of thyroid hormone receptor beta signaling (AID 588545; calls by dose curve)
Summary of the method: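 Cells (2500/well) were seeded, incubated 4 hrs at 37 C, dosed with a compound series, incubated 18 hrs, loaded with CCF4 dye for 2 hrs at RT, then read for fluorescence. Data were scaled between DMSO (0%) and 10 nM T3 (100%).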

[14] = qHTS assay for small molecule antagonists of retinoid X receptor alpha signaling (AID 588546); details: HEK293T RXRa-UAS-bla, beta-lactamase ratio, antagonist mode; measured here: W530 green channel, cytotoxicity proxy;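 note: cells stimulated with 9-cis-retinoic acid as agonist; % is set by controls: 0 for no effect and ±100 for the full control effect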
Summary of the method: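 Beta-lactamase reporter inhibition, read as CCF4 fluorescence ratio (ex 405, em 460/530 nm) after 2 h at RT. HEK293T UAS-bla cells, 2500/well, were stimulated with 9-cis-RA at 500 or 100 nM final alongside test compound for 18 h at 37 C.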

[15] = molecular target: Thyroid hormone receptor beta (Homo sapiens) (UniProt P10828); test: qHTS assay for small molecule antagonists of thyroid hormone receptor beta signaling (AID 588547; active = well fitted inhibition curve with a large enough effect in the signal ratio, with a control signal flat, not every such curve was filed as active; the % refers to the signal ratio;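 note: cells stimulated with 0.4 nM T3 agonist during compound exposure; series mostly up to about 77 µM; % is set by controls: 0 for no effect and ±100 for the full control effect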); details: TR-UAS-bla HEK293, beta-lactamase ratio, antagonist mode, 18 h
Summary of the method: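 TR-UAS-bla GripTite HEK293 cells in 2% charcoal/dextran FBS medium were preincubated 4 h at 37 C, given compound (0.59 nM to 92 uM) plus 0.4 nM T3 (final) for 18 h, then CCF4 for 2 h at RT; Hill fit gave IC50.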

[16] = molecular target: Tumor necrosis factor (Homo sapiens) (UniProt P01375); test: qHTS assay to identify small molecules that stimulate Tumor Necrosis Factor-alpha (TNF-alpha) secretion (AID 651757; active = well fitted curve in the direction sought with a large enough effect in the signal ratio; the % refers to the signal ratio; note: 0% is about no effect)
Summary of the method: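 Human monocytic THP-1 cells are plated, treated with compound and held at 37 C for 17 hrs. Labeled anti-TNF-alpha antibody mixture is then added; after 3 hr at room temperature, TR-FRET signal reports secreted TNF-alpha.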

[17] = qHTS assay for environmental chemicals that activate the Aryl hydrocarbon Receptor (AhR) signaling pathway (AID 651777); details: 1A2-DRE human hepatoma cells, luciferase, 24 h; activation: stronger effect = higher value; note: % of control where 0% means no effect; nearly all actives have a fitted effect of over 15% in size
Summary of the method: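 Human hepatoma 1A2-DRE cells stably carrying a DRE/CYP1A2 promoter–luciferase reporter, 1,200 cells/well, exposed to compound 24 hr at 37 C. Luciferase read by One-Glo luminescence after 30 min at room temperature; increased signal marks AhR activation.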

[18] = Cell Viability - LYMP2-024 (AID 988);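 note: plate controls were DMSO only for no effect and 92 µM tetraoctylammonium bromide for full effect; nearly all actives have a fitted effect of over 60% in size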
Summary of the method: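 qHTS cytotoxicity, human lymphoblastoid line, complete medium; 24 h cpd treatment, 37 C; CellTiter-Glo ATP luminescence readout; tetraoctylammonium bromide positive control; AC50 via Hill fit.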

[19] = molecular target: Nuclear receptor ROR-gamma (Homo sapiens) (UniProt P51449); test: qHTS assay for small molecule antagonists of the retinoid-related orphan receptor gamma (ROR-gamma) signaling pathway (AID 651802);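 note: CHO cells with doxycycline-induced ROR-gamma expression; series mostly up to about 92 µM; % is set by controls: 0 for no effect and ±100 for the full control effect; nearly all actives have a fitted effect of over 60% in size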
Summary of the method: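 Steps: cells dispensed; compound or DMSO transferred by pin tool; doxycycline added to induce the ROR response element-driven luciferase; plates held 16hr at 37C; ONE-Glo added and luminescence measured.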

[20] = qHTS assay for small molecule antagonists of the retinoid-related orphan receptor gamma (ROR-gamma) signaling pathway - cell viability counter screen (AID 720652; active = well fitted curve in the direction sought with a large enough effect in the repeat runs; an effect the other way counts as inactive or inconclusive;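 note: CHO reporter cells with doxycycline-induced ROR-gamma expression; series mostly up to about 92 µM; compound exposure lasted 16 hr before ATP read; % is set by controls: 0 for no effect and ±100 for the full control effect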)
Summary of the method: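 Steps: seed CHO cells bearing TET-inducible ROR and ROR response element-luciferase; rest 5 hr at 37 C; add compound, then doxycycline; incubate 16 hr; add CellTiter-Glo and read luminescence as ATP-based viability.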

Sequence of Peroxisome proliferator-activated receptor gamma (Homo sapiens) (P37231 whole entry, looked up): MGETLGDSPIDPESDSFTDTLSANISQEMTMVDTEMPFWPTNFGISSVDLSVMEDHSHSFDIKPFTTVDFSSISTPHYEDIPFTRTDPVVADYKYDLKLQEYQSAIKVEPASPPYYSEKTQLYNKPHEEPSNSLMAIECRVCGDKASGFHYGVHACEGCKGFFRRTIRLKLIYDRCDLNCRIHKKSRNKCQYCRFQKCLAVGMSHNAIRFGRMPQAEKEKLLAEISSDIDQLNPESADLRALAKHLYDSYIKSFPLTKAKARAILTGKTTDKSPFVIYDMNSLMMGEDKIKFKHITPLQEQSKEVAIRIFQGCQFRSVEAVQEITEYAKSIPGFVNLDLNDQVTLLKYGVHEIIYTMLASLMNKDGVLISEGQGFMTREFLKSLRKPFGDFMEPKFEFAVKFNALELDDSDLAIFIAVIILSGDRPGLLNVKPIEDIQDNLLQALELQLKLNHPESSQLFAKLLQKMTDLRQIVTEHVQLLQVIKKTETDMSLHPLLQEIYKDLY
Sequence of Estrogen receptor (Homo sapiens) (P03372 whole entry, looked up): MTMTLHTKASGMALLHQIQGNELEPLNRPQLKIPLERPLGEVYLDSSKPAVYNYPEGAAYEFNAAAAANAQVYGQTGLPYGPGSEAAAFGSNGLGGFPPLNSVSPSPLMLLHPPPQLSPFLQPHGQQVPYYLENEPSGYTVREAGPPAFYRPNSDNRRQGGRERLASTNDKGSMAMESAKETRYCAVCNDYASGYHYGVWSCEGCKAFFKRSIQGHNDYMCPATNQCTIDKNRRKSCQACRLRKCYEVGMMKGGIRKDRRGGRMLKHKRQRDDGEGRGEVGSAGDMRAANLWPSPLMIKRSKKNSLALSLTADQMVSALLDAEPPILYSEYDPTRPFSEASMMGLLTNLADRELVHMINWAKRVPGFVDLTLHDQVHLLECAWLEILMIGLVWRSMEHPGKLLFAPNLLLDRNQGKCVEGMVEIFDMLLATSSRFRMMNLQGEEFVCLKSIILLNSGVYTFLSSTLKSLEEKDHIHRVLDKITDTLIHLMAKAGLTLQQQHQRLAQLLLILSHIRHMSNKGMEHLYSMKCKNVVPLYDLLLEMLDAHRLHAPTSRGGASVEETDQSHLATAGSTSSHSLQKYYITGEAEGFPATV
Sequence of Nuclear receptor ROR-gamma (Homo sapiens) (P51449 whole entry, looked up): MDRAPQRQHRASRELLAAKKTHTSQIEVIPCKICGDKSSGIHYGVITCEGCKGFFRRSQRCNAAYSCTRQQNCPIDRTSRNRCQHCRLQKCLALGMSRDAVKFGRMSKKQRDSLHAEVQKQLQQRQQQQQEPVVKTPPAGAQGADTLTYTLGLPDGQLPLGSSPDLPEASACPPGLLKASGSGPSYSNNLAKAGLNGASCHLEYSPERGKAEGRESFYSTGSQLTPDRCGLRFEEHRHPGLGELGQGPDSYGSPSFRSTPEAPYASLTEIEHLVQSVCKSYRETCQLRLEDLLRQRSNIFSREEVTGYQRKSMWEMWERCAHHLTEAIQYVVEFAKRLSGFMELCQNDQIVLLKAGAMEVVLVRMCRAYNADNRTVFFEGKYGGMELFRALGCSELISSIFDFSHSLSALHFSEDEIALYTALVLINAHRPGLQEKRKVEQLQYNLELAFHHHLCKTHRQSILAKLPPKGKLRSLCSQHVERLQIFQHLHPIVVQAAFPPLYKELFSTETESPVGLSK
Sequence of Peroxisome proliferator-activated receptor delta (Homo sapiens) (Q03181 whole entry, looked up): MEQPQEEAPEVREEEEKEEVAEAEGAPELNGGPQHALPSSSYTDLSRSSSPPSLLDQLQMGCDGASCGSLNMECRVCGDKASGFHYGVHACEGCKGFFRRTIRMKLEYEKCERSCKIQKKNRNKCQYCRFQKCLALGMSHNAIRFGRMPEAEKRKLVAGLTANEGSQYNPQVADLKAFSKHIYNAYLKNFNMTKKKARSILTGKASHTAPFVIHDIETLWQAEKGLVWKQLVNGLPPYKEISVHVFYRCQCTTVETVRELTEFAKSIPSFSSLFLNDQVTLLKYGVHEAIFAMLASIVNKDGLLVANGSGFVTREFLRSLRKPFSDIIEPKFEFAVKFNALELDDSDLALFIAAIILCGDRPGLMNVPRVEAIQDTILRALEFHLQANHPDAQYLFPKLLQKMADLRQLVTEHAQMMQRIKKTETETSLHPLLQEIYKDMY
Sequence of Thyroid hormone receptor beta (Homo sapiens) (P10828 whole entry, looked up): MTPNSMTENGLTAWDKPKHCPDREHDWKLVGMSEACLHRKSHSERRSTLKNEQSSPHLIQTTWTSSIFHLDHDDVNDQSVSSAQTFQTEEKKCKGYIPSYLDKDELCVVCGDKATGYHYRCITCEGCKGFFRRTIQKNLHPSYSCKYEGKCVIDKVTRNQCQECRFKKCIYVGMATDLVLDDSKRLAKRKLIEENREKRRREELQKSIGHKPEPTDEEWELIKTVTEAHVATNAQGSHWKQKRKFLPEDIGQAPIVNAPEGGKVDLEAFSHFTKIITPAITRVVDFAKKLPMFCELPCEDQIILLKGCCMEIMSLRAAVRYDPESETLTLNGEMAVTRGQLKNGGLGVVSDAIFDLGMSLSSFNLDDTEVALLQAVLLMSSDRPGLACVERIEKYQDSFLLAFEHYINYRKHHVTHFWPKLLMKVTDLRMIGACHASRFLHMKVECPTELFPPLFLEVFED
Sequence of Tumor necrosis factor (Homo sapiens) (P01375 whole entry, looked up): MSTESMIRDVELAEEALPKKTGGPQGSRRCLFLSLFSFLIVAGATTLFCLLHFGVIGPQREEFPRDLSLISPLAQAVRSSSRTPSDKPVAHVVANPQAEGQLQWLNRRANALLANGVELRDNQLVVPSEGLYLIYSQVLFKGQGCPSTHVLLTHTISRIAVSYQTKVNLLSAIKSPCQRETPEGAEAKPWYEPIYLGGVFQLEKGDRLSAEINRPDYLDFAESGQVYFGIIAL
Sequence of Retinoic acid receptor RXR-alpha (Homo sapiens) (P19793 whole entry, looked up): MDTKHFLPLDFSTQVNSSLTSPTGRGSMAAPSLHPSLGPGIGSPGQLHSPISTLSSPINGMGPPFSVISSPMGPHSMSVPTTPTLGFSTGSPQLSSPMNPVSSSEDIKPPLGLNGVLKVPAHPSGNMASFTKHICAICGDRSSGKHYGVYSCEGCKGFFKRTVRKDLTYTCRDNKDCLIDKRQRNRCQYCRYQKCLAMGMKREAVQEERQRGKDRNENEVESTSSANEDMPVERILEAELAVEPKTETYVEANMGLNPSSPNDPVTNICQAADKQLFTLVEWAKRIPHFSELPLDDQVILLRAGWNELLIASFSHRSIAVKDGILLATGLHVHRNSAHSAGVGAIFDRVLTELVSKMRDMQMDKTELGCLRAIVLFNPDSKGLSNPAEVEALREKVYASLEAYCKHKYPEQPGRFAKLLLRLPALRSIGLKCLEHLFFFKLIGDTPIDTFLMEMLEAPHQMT

C=CC1CC=CCC1 (stereo unspecified)
inactive: Potency [1] | Potency [2] | Potency [3] | Potency [4] | Potency [6] | Potency [7] | Potency [8] | Potency [9] | outcome [10] | outcome [11] | Potency [12] | outcome [13] | activity change % (negative = inhibition) [15] 13.7% and -3.35% | outcome [16] | activation [17] 0.186% and 0.879%
active: Potency [5] 39.8 µM
-1.79% and -13.7%: max response [14]

O=[N+]([O-])c1ccc(Cl)c(Cl)c1
inactive: Potency [1] | Potency [2] | Potency [3] | Potency [4] | Potency [5] | Potency [7] | Potency [18] | Potency [8] | Potency [9] | outcome [10] | outcome [11] | Potency [12] | outcome [13] | activity change % (negative = inhibition) [15] -4.24% | outcome [16] | activation [17] 0.165% | Potency [19] | Potency [20]
-6.04%: max response [14]

Nc1ccc(Br)cc1
3.4%: max response [14]
inactive: Potency [1] | Potency [2] | Potency [3] | Potency [4] | Potency [5] | Potency [6] | Potency [7] | Potency [18] | Potency [8] | Potency [9] | outcome [10] | Potency [12] | outcome [13] | activity change % (negative = inhibition) [15] -8.18% | outcome [16] | activation [17] 0.717% | Potency [19] | Potency [20]

CCCC(=O)Cl
-5.53%: max response [14]
inactive: Potency [1] | Potency [2] | Potency [3] | Potency [4] | Potency [5] | Potency [6] | Potency [7] | Potency [18] | Potency [8] | Potency [9] | outcome [10] | outcome [11] | Potency [12] | outcome [13] | activity change % (negative = inhibition) [15] 3.8% | outcome [16] | activation [17] -2.02% | Potency [19] | Potency [20]

c1ccc2c(c1)CCCC2
-8.06%: max response [14]
inactive: Potency [1] | Potency [2] | Potency [3] | Potency [4] | Potency [5] | Potency [6] | Potency [7] | Potency [18] | Potency [8] | Potency [9] | outcome [11] | Potency [12] | outcome [13] | activity change % (negative = inhibition) [15] 3.81% | outcome [16] | activation [17] 2.13% | Potency [19] | Potency [20]

C=CC(=O)OCC
-8.36%: max response [14]
inactive: Potency [1] | Potency [2] | Potency [3] | Potency [4] | Potency [5] | Potency [6] | Potency [7] | Potency [18] | Potency [8] | Potency [9] | outcome [10] | outcome [11] | Potency [12] | outcome [13] | activity change % (negative = inhibition) [15] -5% | outcome [16] | activation [17] -0.74% | Potency [19] | Potency [20]

Cc1cccc([N+](=O)[O-])c1
inactive: Potency [1] | Potency [2] | Potency [3] | Potency [4] | Potency [5] | Potency [6] | Potency [7] | Potency [18] | Potency [8] | Potency [9] | outcome [10] | outcome [11] | Potency [12] | outcome [16] | activation [17] -1.15% and 1.37% | Potency [20]
-5.54% and -8.46%: max response [14]

CCSC(=O)Cl
-5.71%: max response [14]
inactive: Potency [1] | Potency [2] | Potency [3] | Potency [4] | Potency [5] | Potency [6] | Potency [7] | Potency [18] | Potency [8] | Potency [9] | outcome [10] | outcome [11] | Potency [12] | outcome [13] | activity change % (negative = inhibition) [15] -1.08% | outcome [16] | activation [17] 0.624% | Potency [19] | Potency [20]
